HT1080-NT tox = kills 2HG-producing HT-1080-NT fibrosarcoma cells | HT-1080-NT fibrosarcoma viability, CellTiter-Glo ATP luminescence, 48 h | Potency, µM (highest dose often 46.1 µM), actives largely listed as cytotoxic | actives 1.6% (n = 360,000) | AID 686970;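 note: NT is the 2HG producing partner of a matched IDH1 knockdown line; nearly all actives have a fitted effect of over 55% in size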
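Viability by CellTiter-Glo luminescence after 48 h compound exposure at 37C of HT-1080-NT cells (750/well, RPMI, 5% FBS). % activity scaled between DMSO wells and medium-only wells, then curve-fitted and categorized by curve class.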
HepG2 tox = HepG2 cytotoxicity, counter-screen for TGF-b inhibitors | HepG2 CAGA-GFP viability, ATP luminescence, 18 h | Potency, µM (doses to about 46.1 µM), hits mostly cytotoxic | actives 0.76% (n = 410,000)
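CellTiter-Glo luminescence gave cytotoxicity after 18 hours at 37 degrees C. The cells were HepG2 CAGA-GFP in 1% FBS DMEM, stimulated with 500 pg/mL TGF-beta after compound addition. %Activity was normalised to no-cell wells (complete cell-killing) and DMSO (no toxicity), and curves were fitted and classified.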
HT1080 IDH1KD tx = HT-1080 IDH1 knockdown cell toxicity (counter line) | Potency, µM (doses to about 46.1 µM), hits mostly cytotoxic | HT-1080 IDH1 knockdown viability, ATP luminescence, 48 h | actives 2% (n = 360,000) | AID 686971
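Cytotoxicity counter-line: IDH1KD HT-1080, 48 h, CellTiter-Glo. Curves classed by r2, magnitude and activity.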
DT40 TDP1 no CPT = qHTS for Inhibitors of human tyrosyl-DNA phosphodiesterase 1 (TDP1): qHTS in cells in absence of CPT; DT40 Tdp1-/- hTDP1 cells, no CPT, ATP luminescence, 48 h; Potency, µM (series often up to 46.2 µM), hits mostly inhibitors; actives 15% (n = 420,000); AID 686978, 2013; note: nearly all actives have a fitted effect of over 55% in size
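A cellular qHTS used chicken DT40 cells lacking endogenous Tdp1 but carrying stably transfected human TDP1. Compounds were applied without camptothecin, and cell growth kinetics were judged by ATP-dependent luminescence after ≥48 hr.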
TDP1 cell CPT = growth inhibition of DT40 Tdp1-/-;hTDP1 cells with camptothecin (screen for TDP1 inhibitors); AID 686979; chicken DT40 Tdp1-/-;hTDP1 cells + 20 nM CPT, ATP luminescence, 48 h; actives 12% (n = 420,000); Potency, µM (highest dose often 46.2 µM), hits mostly inhibitors; note: nearly all actives have a fitted effect of over 55% in size
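Chicken DT40 Tdp1-/- cells complemented with human TDP1, 400 cells/well, exposed to compounds plus 20 nM camptothecin for at least 48 h at 37 C; viability read as ATP content by CellTiter-Glo luminescence.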
TGFb inhibitor = inhibitors of TGF-b signaling. HepG2 CAGA-GFP TGF-b/SMAD3 reporter, GFP fluorescence, 18 h; TGF-beta stimulated, 500 pg/mL final. Potency, µM (series often up to 46.1 µM), hits mostly inhibitors. actives 1.2% (n = 410,000). AID 588855; note: nearly all actives have a fitted effect of over 65% in size
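Cell-based qHTS in HEPG2 carrying a CAGA-GFP Smad reporter; compounds added before 500 pg/mL final TGF-beta, 18 h incubation at 37 degrees C, GFP fluorescence quantified per cell by imaging cytometry.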
A number is an active result; [ ] = dose if it differs, or a comment. Most compounds without a hit are left out; they make up all but 17% or so of the library. Calls come from the whole dose curve; as a rule, active = well fitted curve in the direction sought with a large enough effect; inconclusive = small, poorly fitted or top-dose-only effect, or another doubt; inactive = no such curve, though single readings can be large; an effect the other way counts as inactive or inconclusive.

O=C(c1cccc(C(=O)N2CCN(c3ccccc3)CC2)c1)N1CCN(c2ccccc2)CC1 was read as HT1080-NT tox inactive, HepG2 tox inactive, HT1080 IDH1KD tx inactive, DT40 TDP1 no CPT 14.6µM, TDP1 cell CPT inconclusive and TGFb inhibitor inconclusive.
`CN(C)c1ccc(N=Cc2ccnc3ccccc23)cc1` gave HepG2 tox inactive, DT40 TDP1 no CPT 11.2µM, TDP1 cell CPT 10µM and TGFb inhibitor inactive.
For O=C(N/N=C/c1ccccc1F)c1cccc2ccccc12 the results were HT1080-NT tox inactive, HepG2 tox inactive, HT1080 IDH1KD tx inactive, DT40 TDP1 no CPT inconclusive, TDP1 cell CPT inconclusive and TGFb inhibitor inactive.
`Cc1ccccc1Cn1c(=O)n(CCc2ccccc2)c(=O)c2ccccc21` gave HepG2 tox inactive, DT40 TDP1 no CPT inconclusive, TDP1 cell CPT inconclusive and TGFb inhibitor inactive.
CC(=O)N1CCc2c(sc3c2c(=O)n(-c2ccccc2)c(=O)n3CC(=O)Nc2ccccc2)C1 was read as HepG2 tox inactive, DT40 TDP1 no CPT inactive, TDP1 cell CPT inactive and TGFb inhibitor inactive.
For O=C(C1CCCN(S(=O)(=O)c2ccccc2)C1)N1CCN(c2ccccc2)CC1 (stereo unspecified) the results were HT1080-NT tox inactive, HepG2 tox inactive, HT1080 IDH1KD tx inactive, DT40 TDP1 no CPT inconclusive, TDP1 cell CPT inconclusive and TGFb inhibitor inactive.
Screening CCCCCCSc1cc(-c2nc3ccc(Cl)cn3c2NCCCC)ccc1OC returned HT1080-NT tox inactive, HepG2 tox inactive, HT1080 IDH1KD tx inactive, DT40 TDP1 no CPT inconclusive, TDP1 cell CPT inconclusive and TGFb inhibitor inactive.
For N#C/C(=C\c1ccc(-c2ccccc2[N+](=O)[O-])o1)C(=O)Nc1nc(-c2cccs2)cs1 the results were HT1080-NT tox inactive, HepG2 tox inactive, HT1080 IDH1KD tx inconclusive, DT40 TDP1 no CPT 29.1µM, TDP1 cell CPT inconclusive and TGFb inhibitor inactive.
`CC(NC(=O)CN1C(=O)NC2(CCCCCCC2)C1=O)c1ccccc1` (stereo unspecified) gave HT1080-NT tox inactive, HepG2 tox inactive, HT1080 IDH1KD tx inactive, DT40 TDP1 no CPT inactive, TDP1 cell CPT inactive and TGFb inhibitor inconclusive.
For CCOC(=O)c1cnn2c(C(F)(F)F)cc(-c3ccccc3)nc12 the results were HT1080-NT tox inactive, HepG2 tox inactive, HT1080 IDH1KD tx inactive[9.24 µM], DT40 TDP1 no CPT inactive, TDP1 cell CPT inconclusive and TGFb inhibitor inactive.
Screening O=C(CSc1n[nH]c(-c2ccco2)n1)Nc1ccccc1Cl returned HT1080-NT tox inactive, HepG2 tox inactive, HT1080 IDH1KD tx inactive, DT40 TDP1 no CPT inactive, TDP1 cell CPT inactive and TGFb inhibitor inactive.
`Cc1cccc(NC(=O)c2cnn(-c3ccccc3)c2-n2cccc2)c1C` gave HepG2 tox inactive, DT40 TDP1 no CPT inconclusive, TDP1 cell CPT 16.4µM and TGFb inhibitor inconclusive.
Cc1sc2nc3c(C(=O)N4CCCC4)cc(C(=O)c4ccccc4O)cn3c(=O)c2c1C was read as HT1080-NT tox inactive, HepG2 tox inactive, HT1080 IDH1KD tx inactive, DT40 TDP1 no CPT 13µM, TDP1 cell CPT inconclusive and TGFb inhibitor inactive.
For CCCCN(C)S(=O)(=O)c1ccc(C(=O)Nc2nnc(-c3ccco3)o2)cc1 the results were HT1080-NT tox inactive, HepG2 tox inactive, HT1080 IDH1KD tx inconclusive, DT40 TDP1 no CPT 6.51µM, TDP1 cell CPT 7.31µM and TGFb inhibitor inactive.
`Cc1ccc(/C=N/NC(=O)c2c[nH]c3ccccc23)o1` gave HT1080-NT tox inactive, HepG2 tox inactive, HT1080 IDH1KD tx inactive, DT40 TDP1 no CPT inactive, TDP1 cell CPT inactive and TGFb inhibitor inactive.
`Cc1cccc(-n2ncc(C(=O)Nc3ccc4c(c3)OCO4)c2C2CCN(C(=O)OC(C)(C)C)CC2)c1` gave HepG2 tox inactive, DT40 TDP1 no CPT inconclusive, TDP1 cell CPT 18µM and TGFb inhibitor inconclusive.

Compound activity as filed in PubChem.
